Assay outcomes as filed in PubChem.
Mdm2 MdmX PPI = inhibitors of human Mdm2/MdmX interaction | hit rate 3% among 330,000 | SaOS-2 split-luciferase Mdm2/MdmX complementation, luminescence | inhibition, % at 8 µM | O15151+Q00987;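 active = inhibition of at least 50% at 8 µM in the primary screen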
NR3A LBD binder = NR3A (human) ligand-binding domain modulation. NR3A LBD differential scanning fluorimetry, Tm shift; 0% = protein alone, 100% = glycine-bound protein. Tm shift relative to glycine control, % at 25 µM. hit rate 2.5% among 340,000. AID 1259313;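 active = melting temperature shift of at least 10% of the positive control shift, at one fixed dose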
CSC inhib = blocks cancer stem cells | cancer stem cell-like cells viability, luminescence | inhibition, % at 7.5 µM | hit rate 1.1% among 300,000 | AID 2717; in the data active = inhibition above about 75%; tested in HMLE shEcad cells
Beta cell apopt = blocks beta cell apoptosis | hit rate 0.8% among 300,000 | INS-1E cytokine-induced death, ATP luminescence, 48 h; percent of positive-control rescue, neutral wells zero | protection from apoptosis, % (concentration not given with the values);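 active = Every replicate reaches about 75%, or at least half do and their mean reaches it too, limit read from the data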;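 also: 0% = cytokine-treated negative control wells and 100% = positive control rescue; higher means more ATP so stronger rescue from cytokine killing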
MPTP inh = blocks calcium-induced mitochondrial swelling. isolated mouse mitochondria, Ca2+ swelling absorbance, 30 min. inhibition, % at 10 µM. hit rate 1.4% among 360,000. AID 602449;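 active = inhibition of 50% or more, scaled per plate between neutral and stimulator controls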;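 also: 0% = DMSO wells given calcium and 100% = 1 mM EGTA wells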
Gli-Sufu block = Gli-Sufu pathway antagonism; hit rate 0.74% among 340,000; Sufu-KO-LIGHT fibroblasts, Gli luciferase reporter luminescence; inhibition, % at 5 µM;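 active = inhibition above about 55%, limit read from the data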;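 also: 0% = DMSO-treated cells and 100% = wells with medium but no cells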
* hit, by the source's call; x = no result shown. Sampled rows, rich in hits. Any-hit rate of the full collection: about 6.6%.

SMILES | Mdm2 MdmX PPI | NR3A LBD binder | CSC inhib | Beta cell apopt | MPTP inh | Gli-Sufu block
CCOC(=O)c1c(NC(=O)C2c3ccccc3Oc3ccccc32)sc(C(N)=O)c1C | 29 | -10 | -4 | 9 | -4 | 14
COc1cc([N+](=O)[O-])cc(/C=N/NC(=O)c2cc(-c3ccccc3)nc3ccccc23)c1O | 35 | 10 | 56 | 79* | 13 | 2
O=c1oc(-c2ccc(O)c(O)c2)cc2cc(O)cc(O)c12 | -61 | 20* | x | x | 3 | 10
COc1ccc(OC)c(S(=O)(=O)Nc2cccc(F)c2)c1 | -18 | 0 | -1 | -7 | -4 | -9
CN(CC(=O)Nc1ccc(Cl)c(C(F)(F)F)c1)C(=O)c1cn2ccccc2n1 | -27 | -3 | 14 | 1 | 0 | -16
